MITF inh: blocks human microphthalmia-associated transcription factor; O75030; AlphaScreen MITF homodimerization, bead proximity signal; inhibition, % at 2.6 µM; 0.91% of 650,000 active; in the data active = inhibition above about 50%;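 note: 0% = vehicle wells with protein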
FBW7 act: human FBW7 E3 ligase activation, primary screen; Q969H0; AlphaScreen FBW7–phospho-cyclin E peptide binding, activator screen; normalized activity (activation), % at 26.1 µM; 0.13% of 650,000 active; in the data active = normalized activity above about 1.9%;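 note: purified mutant Fbw7 with reduced substrate affinity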
Target sequence (Q969H0 whole entry, looked up): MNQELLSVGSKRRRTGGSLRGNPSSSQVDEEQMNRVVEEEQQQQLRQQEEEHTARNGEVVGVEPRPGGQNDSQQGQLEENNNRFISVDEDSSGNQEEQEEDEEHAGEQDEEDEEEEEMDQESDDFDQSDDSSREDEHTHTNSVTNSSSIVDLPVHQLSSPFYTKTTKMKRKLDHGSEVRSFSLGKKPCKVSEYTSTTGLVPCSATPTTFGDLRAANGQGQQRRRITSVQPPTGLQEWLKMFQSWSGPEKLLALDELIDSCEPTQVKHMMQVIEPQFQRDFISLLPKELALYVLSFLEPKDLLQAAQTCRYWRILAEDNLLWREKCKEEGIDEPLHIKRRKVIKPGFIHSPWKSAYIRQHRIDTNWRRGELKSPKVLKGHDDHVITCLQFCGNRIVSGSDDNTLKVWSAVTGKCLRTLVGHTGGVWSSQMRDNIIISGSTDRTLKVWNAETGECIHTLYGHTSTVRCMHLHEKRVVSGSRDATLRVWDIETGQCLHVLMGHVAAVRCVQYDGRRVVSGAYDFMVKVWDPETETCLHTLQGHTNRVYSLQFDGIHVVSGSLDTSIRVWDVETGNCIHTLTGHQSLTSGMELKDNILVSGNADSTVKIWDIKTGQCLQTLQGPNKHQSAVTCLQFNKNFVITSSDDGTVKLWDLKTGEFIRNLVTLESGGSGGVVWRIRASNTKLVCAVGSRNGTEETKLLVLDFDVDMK
GPR151 ag: activates the human receptor GPR151; PathHunter beta-arrestin GPR151 cells, luminescence; AID 1508602; 1% of 650,000 active; Q8TDV0; activation, % at 11.2 µM; in the data active = activation above about 4.9%;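 note: 0% = median of compound wells and 100% = cells with positive control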
TEAD-YAP block: TEAD-YAP interaction inhibition; HEK-TIYL cells, TEAD-Gal4/YAP UAS-luciferase luminescence; inhibition, % at 9.12 µM; 1.4% of 640,000 active; in the data active = inhibition above about 32%;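 note: 0% = median of test compound wells and 100% = reference inhibitor wells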
* = called active by the depositor. Sampled rows, rich in hits. Any-hit rate of the full collection: about 3.4%.

SMILES	MITF inh	FBW7 act	GPR151 ag	TEAD-YAP block
CCOc1ccc(-c2n[nH]c3c2C(c2cc(OC)ccc2OC)NC3=O)cc1 (centres undefined)	4.1	0.1	1.5	51.3*
CC(C)(C)CN1CCNC(=O)C1CC(=O)NCCc1nc(-c2ccccc2)no1 (centres undefined)	8.7	0.1	0.1	4.9
CCCNc1nc(Nc2ccncc2)nc2c1ncn2-c1ccccc1	13.6	0.4	-1.6	43.0*
CCOC(=O)c1c(C)n(CCOC(C)=O)c2ccc(OC(C)=O)cc12	-13.7	-0.1	-0.4	7.1
C/C(=N\NC(=O)c1ccc(O)c(O)c1)c1ccc(Br)c([N+](=O)[O-])c1	20.1	0.5	-1.6	31.9*
COc1ccc(Nc2ccnc3c(-c4ccc(O)cc4)cnn23)cn1	-15.4	0.2	-1.5	91.4*
O=C1NC(=O)N(Cc2ccco2)C(=O)/C1=C/c1ccc(N2CCOCC2)cc1	73.2*	0.2	-0.6	8.1
C=CCn1c(C)cc(-c2csc(NC(=O)Cc3ccc(OC)cc3)n2)c1C	3.7	0.2	1.5	-1.5
COc1ccc(-c2nc(C(N)=O)c3[nH]c(=O)n(-c4ccccc4OC)c3n2)cc1	4.9	0.0	0.9	48.4*
COc1ccc(-c2noc(-c3ccco3)n2)cc1	-10.2	-0.1	-10.2	60.2*
NC1=NC(=O)CC(C(=O)Nc2ccccc2C(F)(F)F)S1 (centres undefined)	8.9	0.8	-1.3	3.8
CCN(CC)c1ccc(C2C3=C(CC(c4ccc(OC)cc4)CC3=O)Nc3ccccc3N2C(C)=O)cc1 (centres undefined)	5.9	-0.2	0.5	11.8
CC(=O)Nc1ccc(Nc2nc(-c3cccc(N)c3)nc3c2ncn3C(C)C)cc1	10.8	0.1	-1.4	38.3*
Clc1ccc(-c2ccc(/C=C/c3nc4ccccc4o3)o2)cc1	-4.1	0.9	0.3	-1.0
COc1cc([N+](=O)[O-])cc(/C=N/NC(=O)C2COc3ccccc3O2)c1O (centres undefined)	10.7	0.6	-1.4	2.5
Cn1c(C(=O)NC2CCCC2)cc2c(=O)[nH]c3ccccc3c21	12.9	0.1	0.2	-1.3
CC(C)(C)C(=O)Nc1ccc(C(=O)Nc2cccc(O)c2)cc1	7.5	0.1	-1.7	63.8*
CCOC(=O)CSc1nc2cc(C(=O)N(CC)CC)ccc2c(=O)n1-c1ccccc1	-11.3	0.0	-0.7	15.3
COc1cc(OC)cc(C(=O)N/N=C(\C)CC(=O)NC2CCCCC2)c1	-3.4	-0.1	0.1	60.3*
Cc1ccc(-c2nnc(CCC(=O)NCC3CCCCC3)o2)s1	5.5	-0.1	3.1	-14.9
O=C(Oc1ccc(OC(=O)c2ccncc2)c(Cl)c1)c1ccncc1	11.9	-0.1	0.3	-0.4
COc1cc2nc(N3CCCC(O)C3)c(CNCc3nccs3)cc2c(OC)c1OC (centres undefined)	4.2	0.0	-0.4	-1.4
COc1ccc(OC)c(C2NC(=O)c3[nH]nc(-c4ccc(C)cc4)c32)c1 (centres undefined)	7.8	0.1	1.5	61.8*
Cc1cccc(NC(=O)C2(c3cccs3)CCCC2)c1	-4.9	0.1	0.3	-14.6
O=C(Nc1ccccc1)c1nc[nH]c1C(=O)Nc1ccccc1	12.1	-0.1	-0.1	7.4
SMILES	MITF inh	FBW7 act	GPR151 ag	TEAD-YAP block
CCOC(=O)CCc1c(C)c(C#N)c2nc3ccccc3n2c1N1CCN(c2ccc(C)cc2)CC1	-7.3	0.0	0.2	1.2
CCCNc1nc(Nc2ccccc2)nc2c1ncn2-c1ccccc1	-7.5	-0.1	-0.8	-5.5
COc1cc(C2NC(=O)NC(C)=C2C(=O)OCC2CCCO2)cc(Cl)c1O (centres undefined)	12.1	0.0	1.3	-2.3
COc1ccc(OC)c(CN2CCN(c3ccccc3OC)CC2)c1	22.8	0.8	-1.2	3.0
CCOc1ccc(S(=O)(=O)N2c3ccccc3CC2C)cc1 (centres undefined)	3.7	0.0	0.7	52.4*
CC(C)n1cnc2c(NCc3nc4ccccc4[nH]3)nc(Nc3ccncn3)nc21	-8.1	-0.1	3.4	86.2*
COc1cc(/C=C/C(=O)NCc2ccccn2)cc(OC)c1OC	-4.6	-0.4	-0.7	-6.7
Cc1nc2ccccn2c1C(=O)N1CCN(c2cccc(C(F)(F)F)c2)CC1	3.4	-0.1	4.6	58.4*
CNC(=O)CN(c1cccc(Cl)c1)S(=O)(=O)c1ccc(OC)cc1	-6.0	0.1	1.3	45.1*
COCCN(Cc1nc(-c2ccc(OC)cc2)no1)C(C)C	-0.8	-0.1	1.8	-12.3
Cc1cccc(Nc2ccc(NCCNC(=O)c3ccc(F)cc3)nn2)n1	8.1	0.3	1.1	15.4
CC(C)n1cnc2c(NC3CCN(Cc4ccccc4)CC3)nc(Cl)nc21	-2.1	0.0	0.5	46.8*
CNC(=O)c1ccccc1Nc1cc(NC(=O)Cc2ccc(OC)cc2)ncc1C(F)(F)F	4.2	0.0	2.4	84.2*
CCOc1ccccc1NC(=O)CSc1nnc(-c2ccc(OC)cc2)n1-n1cccc1	-6.8	-0.1	-0.4	41.1*
Cn1c(SCC(=O)Nc2ccc(F)c(F)c2)nnc1-c1ccccn1	2.9	0.4	2.7	-12.7

High-throughput results: PubChem, The Scripps Research Institute Molecular Screening Center
